# Only some compounds are listed: those with a hit (about 1.3% of all), similar ones and a draw of the others.
# eIF4E-4G inh: eIF4E–eIF4G protein interaction inhibitors, primary screen, biochemical, uHTS, TR-FRET, eIF4GI fragment. hit rate 0.37% among 220,000. TR-FRET eIF4E-eIF4GI(517-606) binding, 2 h. Eukaryotic translation initiation factor 4E (Mus musculus) + Eukaryotic translation …. inhibition, % at 21.7 µM;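 further: 0% = full FRET control wells and 100% = background wells lacking eIF4GI fragment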
# 14-3-3 Bad PPI: inhibitors of 14-3-3 zeta/Bad binding, primary screen, biochemical, TR-FRET, bovine 14-3-3 zeta | hit rate 0.71% among 220,000 | TR-FRET 14-3-3zeta/Dy647-pBad peptide displacement, 1 h | inhibition, % at 21.7 µM;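 active means inhibition above about 70%, limit read from the data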;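 further: 0% = full 14-3-3 plus peptide FRET controls and 100% = background without 14-3-3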
# SUMO HTRF inh: inhibitors of in vitro SUMOylation cascade, primary screen, biochemical, HTRF, uHTS; SUMO-conjugating enzyme UBC9 (Homo sapiens), P63279; HTRF SUMOylation assay, SAE1/SAE2 + UBC9; inhibition, % at 35 µM; hit rate 0.36% among 290,000; AID 2006, 2009; in the data active means inhibition above about 50%, passing the limit was not always enough
# Target sequence (P63279 whole entry, looked up): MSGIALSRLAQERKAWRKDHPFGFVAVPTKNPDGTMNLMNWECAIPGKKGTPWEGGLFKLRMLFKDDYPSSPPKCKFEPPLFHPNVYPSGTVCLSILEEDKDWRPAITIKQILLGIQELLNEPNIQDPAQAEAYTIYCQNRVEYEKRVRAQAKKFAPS
# p47phox inh: p47phox/p22phox peptide binding inhibitors, primary screen, biochemical, uHTS, NADPH oxidase regulatory subunit | hit rate 0.53% among 220,000 | inhibition, % at 24.7 µM | fluorescence polarization, 2 h;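 further: 0% = p47phox with labelled peptide and 100% = labelled peptide alone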
# Target sequence (P14598 whole entry, looked up): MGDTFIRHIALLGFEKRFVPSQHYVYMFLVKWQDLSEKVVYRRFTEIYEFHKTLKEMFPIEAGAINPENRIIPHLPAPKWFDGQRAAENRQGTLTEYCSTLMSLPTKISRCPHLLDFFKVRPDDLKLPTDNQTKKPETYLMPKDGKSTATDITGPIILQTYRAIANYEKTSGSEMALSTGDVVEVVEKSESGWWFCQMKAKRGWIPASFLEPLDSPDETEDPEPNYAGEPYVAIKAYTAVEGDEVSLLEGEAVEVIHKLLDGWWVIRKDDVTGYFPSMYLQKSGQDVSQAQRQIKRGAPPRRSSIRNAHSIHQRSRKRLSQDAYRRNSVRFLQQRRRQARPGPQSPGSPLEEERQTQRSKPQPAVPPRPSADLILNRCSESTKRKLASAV
# The depositor's hits bear a star; nt = no result given.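 How the source made its calls, unless noted: active means inhibition above about 30% (limit read from the data); inactive means the rest.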
SMILES,eIF4E-4G inh,14-3-3 Bad PPI,SUMO HTRF inh,p47phox inh
COc1ccc(Br)cc1CN1CCN(C(=O)Cc2ccccc2)CC1,-16,86*,26,-4
CSc1ccc(C(c2c(O)c3ccccc3oc2=O)c2c(C)n(C)n(-c3ccccc3)c2=O)cc1 (stereo not given),-4,-21,-1,-12
C#CC(CC)(CC)NC(=O)Nc1ccc(OCC)cc1,0,-10,12,-23
Cc1ccc(-c2nc(N3CCOCC3)s[n+]2-c2ccccc2)cc1,19,29,14,38*
CCOC(=O)C1(CCCc2ccccc2)CCN(C2CCC2)CC1,2,-7,4,-15
COc1ccccc1N(CC(=O)NC1CCCCC1)C(=O)c1cnn(C(C)C)c1,-4,2,19,33*
CN[C@@H]1C[C@@H](c2ccc(Cl)c(Cl)c2)c2ccccc21,99*,-2,-14,1
OC(c1ccc(F)cc1)(c1ccc(F)cc1)[C@@H]1CCCN1,-8,-9,9,43*
COc1ccc(Cn2c(N)c(C(=O)NCc3ccco3)c3nc4ccccc4nc32)cc1,-11,1,95,-38
C[C@]12CCC(=O)CC1CCC1C2CC[C@]2(C)C(OC(=O)CCC(=O)O)CCC12 (stereo not given in full),nt,nt,20,nt
COc1ccc(CC(=O)N2CCN(C)CC2)cc1,4,9,21,-13
CN1CCC2(CC1)C(C#N)=C(N)NC(S)=C2C#N,5,6,57*,-66
CC(=O)OC1N=C(c2ccccc2)c2cc(Br)ccc2N(C)C1=O (stereo not given),-1,6,16,32*
CC1CN2c3ccc([N+](=O)[O-])cc3CC3(C(=O)N(C)C(=O)N(C)C3=O)C2C(C)O1 (stereo not given),-2,-7,14,-5
CCC(C)N1CCN(C(=O)Cc2ccccc2)CC1 (stereo not given),0,80*,9,-8
Cc1c(C(c2ccc(Br)cc2)c2c(O)c3ccccc3oc2=O)c(=O)n(-c2ccccc2)n1C (stereo not given),-2,1,13,53*
O=C1c2ccccc2C2(c3ccc(Cl)cc3)NCCN12 (stereo not given),6,-16,6,-8
COc1ccc(CNCCc2ccccc2F)c(OC)c1C,nt,nt,6,nt
O=C(c1csc2c1CCCCC2)N1CCC2(CC1)OCCO2,-50,-3,9,-8
CCn1nc(/C=C/c2ccccc2)nc2c(=O)n(C)c(=O)nc1-2,-1,-17,99*,-7
NC(=O)c1ccc(C(=O)Nc2ccc([As](=O)(O)O)cc2)cc1,90*,1,25,0
CCOc1ccc(-n2c(-c3cccs3)nc3ccccc3c2=O)cc1,2,0,17,-3
C/C(=N\Nc1cccc2ccccc12)c1c(O)n(Cc2ccccc2)c(=O)[nH]c1=O,9,4,52*,-12
O=C1NC(=O)C(CCc2ccncc2)(CCc2ccncc2)C(=O)N1Cc1ccccc1,87*,-9,4,-12
O=C1NC(=O)C(=Cc2ccc(N3CCOCC3)o2)C(=O)N1,2,-20,16,58*
SMILES,eIF4E-4G inh,14-3-3 Bad PPI,SUMO HTRF inh,p47phox inh
CCOc1ccccc1N1C(=O)NC(=O)C(CCc2ccncc2)(CCc2ccncc2)C1=O,0,16,-9,-1
COc1cc2c(cc1OC)C13CCN4CC5=CCOC6CC(=O)N2C1C6C5CC43 (stereo not given) (tested in a mixture with another compound),0,-5,-1,-11
CN(C)[C@@H]1C(=O)C(C(N)=O)=C(O)[C@@]2(O)C(=O)C3=C(O)c4c(O)ccc(Cl)c4[C@@](C)(O)[C@H]3C[C@@H]12,nt,nt,20,nt
Clc1ccc(N2CCN(Cc3ccccc3Cl)CC2)cc1,-4,68,-15,-9
Nc1c(C(=O)NCc2ccco2)c2nc3ccccc3nc2n1Cc1ccc(F)cc1,nt,nt,100*,-23
Cn1c(O)c(/C=C2\N=c3ccccc3=C2CCNC(=S)NC2CC2)c(=O)n(C)c1=O,-3,-9,53,39*
O=C1NC(=O)C2(C(=O)N1)C(c1ccc(F)cc1)NC(=S)NC2c1ccc(F)cc1 (stereo not given),-4,-24,13,-4
COc1ccc(CC(=O)N2CCN(C)CC2)cc1OC,5,73*,30,-19
O=C(c1cccn2c(=O)c3cc(Br)ccc3nc12)N1CCC2(CC1)OCCO2,2,8,50,3
c1ccc(-c2ccc(-c3n(-c4ccccn4)c4ccccc4[n+]3-c3ccccn3)cc2)cc1,-7,12,18,34*
CN(C)[C@@H]1C(=O)C(C(N)=O)=C(O)[C@@]2(O)C(=O)C3=C(O)c4c(O)cccc4[C@@](C)(O)[C@H]3[C@H](O)[C@@H]12,47*,89*,47,-9
O=C(c1cccn2c(=O)c3ccc(Cl)cc3nc12)N1CCC2(CC1)OCCO2,1,-3,58*,-5
COc1cccc(N2CCN(Cc3cccc(Cl)c3)CC2)c1,-3,80*,9,-2
CC/C(=N\NC(=O)c1ccccc1)c1c(O)n(C2CCCCC2)c(=O)[nH]c1=O,nt,nt,-9,nt
Nc1c(C(=O)NCc2ccco2)c2nc3ccccc3nc2n1Cc1ccccc1,2,5,101*,-45
Fc1cccc(F)c1-c1nc(-c2ccc(Cl)cc2)no1,1,3,16,1
COc1ccc(-n2c(/C=C/c3ccc(O)cc3)nc3ccccc3c2=O)cc1,nt,nt,14,nt
Clc1ccccc1CN1CCN(c2ccccc2)CC1,1,83*,1,-1
N#CCCn1cc(C(=O)Nc2ccccc2Br)c(-c2ccc3c(c2)OCCO3)n1,1,-2,7,-9
Cc1cc(OC(=O)N(C)C)nc(SCc2c(Cl)cccc2Cl)n1,-2,-15,-13,-5
CN(C)c1ccc(CN2CC=C(c3ccc(F)cc3)CC2)cc1,10,73*,2,-6
COc1ccc(CN2CCN(C(=O)Cc3ccccc3)CC2)c(OC)c1,3,47,-3,-2
O=c1[nH]c(=O)n(-c2ccc(Br)cc2)c(O)c1C=NCCN1CCCCC1,93*,0,25,5
COc1cc(CN2CC=C(c3ccc(F)cc3)CC2)cc(OC)c1,nt,nt,1,nt
CCCC12CN3CN(C1)CC(CCC)(C3)C2O (stereo not given),1,-5,-18,-8
O=C1N(c2nncs2)CCN1[N+](=O)[O-],6,-4,11,-41
CCn1nc(-c2cccs2)nc2c(=O)n(C)c(=O)nc1-2,-5,-5,101*,-5
CCC1(OC(=O)CN)C(=O)OCc2c1cc1n(c2=O)Cc2cc3ccccc3nc2-1 (stereo not given),0,6,57*,-8
CCOC(=O)c1ccc2[nH]c(-c3ccc(S(=O)(=O)F)cc3)cc(=O)c2c1,3,25,23,-7

# Bioassay records: PubChem, several laboratories
